The values that follow come from PubChem BioAssay (NCATS).

Inconclusive results are not listed. A call without a number means that no potency is given here. Values without a mark were called inactive. The source made the active and inactive calls. Calls come from the whole dose curve.

A short description of the test: Primary qHTS for Vero E6 cytotoxicity: counterscreen for inhibitors of SARS-S pseudo-typed particle cell entry (AID 1479150). The conditions noted are these: cell viability; series mostly up to 57.1 µM. (Quantitative high-throughput screening tests each substance at several concentrations.)
Turning to `COc1cccc(C(=O)CCN[C@@H](C)[C@H](O)c2ccccc2)c1`, the Potency result is “inactive”.
Same read-out and setting: as for `CC(C)CN(C[C@@H](OP(=O)(O)O)[C@H](Cc1ccccc1)NC(=O)O[C@H]1CCOC1)S(=O)(=O)c1ccc(N)cc1`, the entry is “inactive”; as for `Cc1cc(O)cc2c1O[C@](C)(CCC[C@H](C)CCC[C@H](C)CCCC(C)C)CC2`, “inactive”.
The same measure, in the same setting: to `CC(=O)OC(C)OC(=O)C(C)c1ccc(-c2ccccc2)c(F)c1` (stereo not drawn) belongs “inactive”; to `CC[C@H](C)C(=O)O[C@H]1C[C@H](O)C=C2C=C[C@H](C)[C@H](CC[C@@H](O)C[C@@H](O)CC(=O)O)[C@H]21`, “inactive”; to `c1ccc2c(c1)sc1ccccc12`, “inactive”.
Same read-out and setting: to `O=C(OOC(=O)c1ccccc1)c1ccccc1` belongs “inactive”.
As to `CCCOC(=O)c1ccccc1`, the Potency entry is “inactive”.
Same read-out and setting: as for `C=CC1=C(C(=O)O)N2C(=O)[C@@H](NC(=O)/C(=N\O)c3csc(N)n3)[C@H]2SC1` (stereo in doubt), the entry is “inactive”; as for `CN1[C@@H]2CC[C@H]1CC(OC(c1ccccc1)c1ccccc1)C2` (stereo partly drawn), “inactive”; as for `CCOc1ccc(NS(=O)(=O)c2ccc(N)cc2)nn1`, “inactive”.
On the same count and under the same terms, to `Oc1ccccc1` belongs “inactive”; to `CC(C)Cc1ccc(CC(=O)O)cc1`, “inactive”.
As for `NC[C@H]1O[C@H](O[C@H]2[C@H](O)[C@@H](O[C@H]3O[C@H](CO)[C@@H](O)[C@H](N)[C@H]3O)[C@H](N)C[C@@H]2N)[C@H](O)[C@@H](O)[C@@H]1O`, the outcome is “inactive [at 5.34 µM]”.
Take `Cc1ccnc(NS(=O)(=O)c2ccc(N)cc2)n1`: the Potency result is “inactive”.
With `O=C(/C=C/c1ccccc1)OCc1ccccc1`, the Potency entry was “inactive”.
For `Cc1cc2nc3c(=O)[nH]c(=O)nc-3n(C[C@H](O)[C@H](O)[C@H](O)CO)c2cc1C`, the Potency result is “inactive”.
Still for that read-out and setting: as for `Cc1c(N(C)CS(=O)(=O)O)c(=O)n(-c2ccccc2)n1C`, the entry is “inactive”; as for `O=C(C1CCCCC1)N1CC(=O)N2CCCc3ccccc3C2C1` (stereo not drawn), “inactive”; as for `CCc1oc2ccccc2c1C(=O)c1cc(I)c(O)c(I)c1`, “inactive”.
Still for that read-out and setting: to `Cc1c(C)c2c(c(C)c1O)CCC(C)(COc1ccc(CC3SC(=O)NC3=O)cc1)O2` (stereo not drawn) belongs “inactive”; to `O=C(O)CN(CCN(CC(=O)O)CC(=O)O)CCN(CC(=O)O)CC(=O)O`, “inactive”; to `CC1(C)S[C@@H]2[C@H](NC(=O)C(c3ccccc3)S(=O)(=O)O)C(=O)N2[C@H]1C(=O)O` (stereo partly drawn), “inactive”.
The same measure, in the same setting: as for `CC(C)(Sc1cc(C(C)(C)C)c(O)c(C(C)(C)C)c1)Sc1cc(C(C)(C)C)c(O)c(C(C)(C)C)c1`, the entry is “inactive”; as for `Cc1ccc(C(=O)C(C)CN2CCCCC2)cc1` (stereo not drawn), “inactive”.
Consider `O=C1[O][Bi][O]c2ccccc21`, for which the outcome was “inactive [at 0.573 µM]”.
Take `COC(=O)c1ccc(O)cc1`: the Potency result was “inactive”.
Still for that read-out and setting: to `CN1CCN2c3ncccc3Cc3ccccc3C2C1` (stereo not drawn) belongs “inactive”; to `NCc1ccc(S(N)(=O)=O)cc1`, “inactive”.
Same read-out and setting: as for `COc1c(N2C[C@@H]3CCCN[C@@H]3C2)c(F)cc2c(=O)c(C(=O)O)cn(C3CC3)c12`, the entry is “inactive”; as for `COC(=O)CCCCC(CCSS/C(CCO)=C(\C)N(C=O)Cc1cnc(C)nc1N)SC(C)=O` (stereo not drawn), “inactive”.
Still for that read-out and setting: to `CC(=O)[C@H]1CC[C@H]2[C@@H]3C[C@H](C)C4=CC(=O)CC[C@]4(C)[C@H]3[C@@H](O)C[C@]12C` belongs “inactive”.
On to `Nc1nc(N)nc(-c2cc(Cl)ccc2Cl)n1`, for which the Potency result is “inactive”.
Same read-out and setting: to `Clc1cccc(Cl)c1NC1=NCCN1` belongs “inactive”.
Regarding `CCCCC(CC)CNC(=O)CC(C)OC(=O)CCC(=O)O` (stereo not drawn), the Potency result was “inactive”.
The same measure, in the same setting: to `CCN1C(=O)NC(c2ccccc2)C1=O` (stereo not drawn) belongs “inactive”.
Take `NCCCNCCSP(=O)(O)O`: the activity change, negative = cytotoxicity was 2.55% [at 11.4 µM].
Consider `CCCCCCNC(=O)n1cc(F)c(=O)[nH]c1=O`, for which the Potency result was “inactive”.
